Data from PubChem BioAssay AID624086 (Broad Institute, 2012).
The source made the active and inactive calls.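 The calls were made as follows: active = fitted half-maximal effect concentration at or below the top concentration tested; inactive = the rest.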

Test: TCF/LEF reporter activation, dose response, orthogonal assay for GSK3b inhibitor project, cell-based, HEK293T, firefly luciferase, dry powder (AID 624086)
Conditions: 24 h; series mostly up to 26 µM

SMILES | outcome
Cc1[nH]nc2c1C(c1ccc3c(c1)OCO3)C1=C(CC(C)(C)CC1=O)N2 (configuration not stated) | inactive
Cc1[nH]nc2nc3c(cc12)C(=O)CC(C)(C)C3 | inactive
COc1ccccc1C1C(C(C)=O)=C(C)Nc2n[nH]c(C)c21 (configuration not stated) | inactive
COc1ccccc1C1C2=C(CC(C)(C)CC2=O)Nc2onc(C)c21 (configuration not stated) | inactive
CC1(C)CC(=O)/C(=C\c2cccc(F)c2C(F)(F)F)C(=Nc2cc(C(F)(F)F)[nH]n2)C1 | inactive
COc1ccccc1[C@H]1C2=C(CC(C)(C)CC2=O)Nc2n[nH]c(C(F)(F)F)c21 | inactive
O/N=C/c1cn(-c2ccccc2)nc1-c1ccc(F)cc1 | inactive
COc1ccccc1C1C2=C(CCC(C)(C)C2=O)Nc2n[nH]c(C)c21 (configuration not stated) | inactive
Cc1ccccc1C1C2=C(CC(C)(C)CC2=O)Nc2n[nH]c(C)c21 (configuration not stated) | inactive
COc1ccccc1-c1c2c(nc3n[nH]c(C)c13)CCC2=O | inactive
Cc1ccc(-c2nn(-c3ccccc3)cc2/C=N/O)cc1 | inactive
Cc1[nH]nc2c1C(c1ccc(F)cc1)C1=C(CC(C)(C)CC1=O)N2 (configuration not stated) | inactive
Cc1[nH]nc2c1C(c1cccs1)C1C(=O)CC(C)(C)CC1=N2 (configuration not stated) | inactive
CC1(C)CC(=O)C2=C(C1)Nc1n[nH]c(C(F)(F)F)c1C2c1ccc(F)cc1C(F)(F)F (configuration not stated) | inactive
Cc1[nH]nc2c1C(c1cccc(F)c1)C1=C(CC(C)(C)CC1=O)N2 (configuration not stated) | inactive
Cc1[nH]nc2c1C(c1ccc(Cl)s1)C1=C(CC(C)(C)CC1=O)N2 (configuration not stated) | inactive
CC1(C)CC(=O)/C(=C\c2ccccc2C(F)(F)F)C(=Nc2cc(C(F)(F)F)[nH]n2)C1 | inactive
